Assay in all cases: NCI-60 one-dose screen, 48 h (100 = growth as untreated, 0 = no growth, -100 = all killed)
Holding throughout (conditions): 10 µM unless noted

The subject of assay [1] is T-47D breast.
Assay [2] deals with BT-549 breast.
For assay [3], the system named is MDA-MB-435 melanoma.
For assay [4], the system named is SW-620 colon.
Assay [5] concerns MCF7 breast.
Assay [6] relates to HCT-116 colon.
Assay [7] concerns HCC-2998 colon.
Assay [8] deals with KM12 colon.

About 83,000 compounds went through this panel and 20% of them were active in at least one assay; those are over-represented in the sample as a whole.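 Treatment: one concentration, 48 hours, 96-well format. Scoring: percent growth, with anything below 10 considered active.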 A number with no mark means an inactive call. The source made the active and inactive calls.

Take `CN1CCN(c2ccc(Nc3nc(NCCCNS(=O)(=O)c4cccc5ccccc45)c4sccc4n3)cc2)CC1`: the growth in assay [1] is -2.47% (active); in assay [2] it was -87.3% (active); in assay [3] it was -73% (active); in assay [4], -0.438% (active); in assay [5] it was -20.9% (active); in assay [6], -73% (active). In addition, the values for the growth in assay [7] and in assay [8] were -51.4% (active) and 4.02% (active), respectively.
For `CC[C@H](CC[C@@H](C)[C@H]1CC[C@H]2[C@@H]3CC(=O)C4=CC(=O)/C(=C/c5ccc([N+](=O)[O-])cc5)C[C@]4(C)[C@H]3CC[C@]12C)C(C)C`, the growth in assay [1] was 89.1%; in assay [2] it was 109%; in assay [3] it was 94.4%; in assay [4] it was 110%; in assay [5], 84.8%; in assay [6], 86.5%. Further, the growth in assay [7] was 105%; in assay [8] it was 100%.
For the compound `C#C[C@]1(O)CC[C@H]2[C@@H]3CC=C4c5sc(NCc6ccccc6)nc5CC[C@]4(C)[C@H]3CC[C@@]21C`, the growth is 65.8% in assay [1]; 18.2% in assay [2]; 82.2% in assay [3]; 52.7% in assay [4]; 21.7% in assay [5]; 12.5% in assay [6]. Also, the results for the growth in assay [7] and in assay [8] were 78.1% and 18.9%, respectively.
Turning to `C#CCOc1cccc(/C(N)=N/C(N)=N/c2nc3ccccc3s2)c1`, the growth in assay [1] was 72.3%; in assay [2] it was 91.7%; in assay [3] it was 104%; in assay [4], 105%; in assay [5] it was 74.2%; in assay [6], 80.4%. The figures for the growth in assay [7] and in assay [8] were 109% and 78.7%, respectively.
Consider `N#Cc1nc(-c2ccc(Cl)cc2)oc1N1CCC(S(=O)(=O)N2CCOCC2)CC1`, for which the growth in assay [1] is 103%; in assay [2] it was 103%; in assay [3], 99%; in assay [4], 95.9%; in assay [5], 94.3%; in assay [6], 101%. The growth in assay [7] is 102%; in assay [8], 105%.
In the case of `COc1ccccc1N1CCN(C2=C(Cl)C(=O)c3ncccc3C2=O)CC1`, the growth in assay [1] is 19.3%; in assay [2], 119%; in assay [3], 57.7%; in assay [4] it was 43.8%; in assay [5] it was 36.9%; in assay [6], 27.1%. Besides, the values for the growth in assay [7] and in assay [8] were 108% and 90.7%, respectively.
As for `CN1CCN(Cc2ccc(NC(=O)c3cncc(C#Cc4cnc5ccc(N)nn45)c3)cc2C(F)(F)F)CC1`, the growth in assay [1] is 60.5%; in assay [2] it was 38.7%; in assay [3] it was 40.5%; in assay [4], 0.667% (active); in assay [5], -19.7% (active); in assay [6], 1.19% (active). The growth in assay [7] is 20.7%; in assay [8], 3.48% (active).
`CCN(CC)CCOc1ccc(C(=C(c2ccccc2)C2CCCC2)c2ccc(OCCN(CC)CC)cc2)cc1`: the growth was 18.8% in assay [1]; -18.6% (active) in assay [2]; -10% (active) in assay [3]; 33.5% in assay [4]; -57.3% (active) in assay [5]; 13.3% in assay [6]. Besides, the growth in assay [7] is -62.3% (active); in assay [8] it was -7.22% (active).
`C=C1CCc2nc(SCC(=O)O)ccc2N1`: the growth in assay [1] was 98.5%; in assay [2] it was 114%; in assay [3], 101%; in assay [4], 106%; in assay [5], 99.5%; in assay [6], 98%. The growth in assay [7] was 103%; in assay [8], 102%.
In the case of `O=C1[C@H]2Cc3c([nH]c4ccccc34)[C@H](c3ccc(Br)cc3)N2C(=O)CN1C1CCN(CC2CCCCC2)CC1`, the growth is 97.9% in assay [1]; 96.5% in assay [2]; 85.1% in assay [3]; 79.7% in assay [4]; 25.8% in assay [5]; 18% in assay [6]. Further, the growth in assay [7] is 67.8%; in assay [8], 77%.
As to `CCCc1cc2cc(-n3nc(CC)c4c3CC(C)(C)CC4=O)cc(NC3CCC(O)CC3)c2c(=O)[nH]1` (stereo not drawn), the growth in assay [1] is 29.6%; in assay [2] it was 38.7%; in assay [3], 0.0389% (active); in assay [4], 12.3%; in assay [5] it was 17.7%; in assay [6], 6.5% (active). Moreover, the growth in assay [7] was 8.95% (active); in assay [8], 15.4%.
With `CCCCSC1=C(Cl)CN(c2ccc(Cl)cc2)C1=O`, the growth in assay [1] is 72.7%; in assay [2], 112%; in assay [3], 107%; in assay [4] it was 104%; in assay [5], 26.2%; in assay [6], 93.4%. Besides, the growth in assay [7] was 107%; in assay [8], 98.7%.
For the compound `O=C(CCCCCCN1CC(=O)N2[C@@H](c3cccs3)c3[nH]c4ccccc4c3C[C@H]2C1=O)NO`, the growth in assay [1] was 42.7%; in assay [2], 104%; in assay [3], 80.8%; in assay [4], 82.7%; in assay [5], 52.1%; in assay [6], 60.5%. The growth in assay [7] is 101%; in assay [8], 81.8%.
In the case of `C#C[C@]1(O)CC[C@H]2[C@@H]3CC=C4c5sc(Nc6cccc(F)c6)nc5CC[C@]4(C)[C@H]3CC[C@@]21C`, the growth in assay [1] was 29.9%; in assay [2], 19.4%; in assay [3], 29.9%; in assay [4], 8.9% (active); in assay [5], 0.863% (active); in assay [6] it was 2.09% (active). Moreover, the growth in assay [7] was 42%; in assay [8], 13.7%.
As to `CCCNNC(=O)c1ccc(-c2ccc(NC(=O)CCCCCCC(=O)N[C@H](C(=O)N3C[C@H](O)C[C@H]3C(=O)N[C@@H](C)c3ccc(-c4scnc4C)cc3)C(C)(C)C)cc2)cc1`, the growth in assay [1] is 9.23% (active); in assay [2], 50.5%; in assay [3], 8.72% (active); in assay [4] it was 12.1%; in assay [5] it was 12%; in assay [6] it was 7.95% (active). Further, the results for the growth in assay [7] and in assay [8] were 19.4% and 26.7%, respectively.
With `CN1CCN(CCCCCC(=O)Nc2nc(-c3cccc(NS(=O)(=O)c4cccc5c(N(C)C)cccc45)c3)cs2)CC1`, the growth in assay [1] was 72.3%; in assay [2], 90.7%; in assay [3], 52.1%; in assay [4], 92.8%; in assay [5] it was 14.8%; in assay [6], 51.6%. The growth is 83.7% in assay [7] and 79.6% in assay [8].
